In all, about 330,000 compounds went through this assay and about 4,400 (1.3%) were called active. This excerpt belongs to a sample that is enriched for actives. Values without a mark were called inactive.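 How the source made its calls: active means growth inhibition of the mutant yeast at or above 50%; inactive means the rest.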
Assay: growth inhibitors of tim23-1 mutant yeast, primary screen, luminescence, uHTS (AID 463212);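 further: temperature-sensitive mutant grown at 25 °C; plate controls were DMSO-treated mutant yeast for no effect and medium wells lacking yeast for full effect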
Details: S. cerevisiae tim23-1 growth, BacTiter-Glo luminescence, 24 h; at 20 µM; active compounds read high

SMILES | inhibition
COc1ccc(Nc2nc(N)nc(CSC(=S)N3CCC(C)CC3)n2)cc1 | 50%
COc1ccccc1CN1CC(C(=O)NCCc2cn[nH]c2)CCC1=O (stereo not drawn) | 11.8%
CC(=O)NC1CCN(CC(=O)Nc2nccs2)CC1 | 8.15%
Cc1cccc(OP(=O)(Nc2c(C)n(C)n(-c3ccccc3)c2=O)Oc2cccc(C)c2)c1 | 20.4%
O=C1CN(c2nc(-c3ccccc3)c3cc(Br)ccc3n2)c2ccccc2N1 | 4.72%
O=S(=O)(c1ccccc1)c1nc(Cc2ccccc2)oc1N1CCOCC1 | 7.56%
O=C(c1ccc(S(=O)(=O)NCc2ccco2)cc1)N1CCN(c2ccccc2)CC1 | 19.3%
Clc1ccc(Nc2nc(-c3cccs3)cs2)nc1 | 70.7% (active)
Cc1nn(C)c(C)c1CN(C(=O)CCc1nnc(Cc2c[nH]c3ccccc23)o1)C(C)C | 20.5%
Cc1ccccc1C(=O)NC(=S)NC1CC1 | 56.1% (active)
O=C(Nc1cccc(F)c1)NC1CCCCCCC1 | 50.3% (active)
Cc1ccccc1NCC(=O)N/N=C\c1ccc([N+](=O)[O-])s1 | 62.7% (active)
CC(C)(C)C(=O)/C(C#N)=C/c1ccc(O)cc1 | 24%
CCc1ccc(NC(=O)Cn2nc(C)c([N+](=O)[O-])c2C)cc1 | 25.5%
CCNC(=O)NC(=O)C(C)OC(=O)c1cc(S(=O)(=O)N2CCCCCC2)ccc1OC (stereo not drawn) | 19.4%
Cc1ccc(-c2ccc(/C=N/NC(=O)CN3CCOCC3)o2)cc1[N+](=O)[O-] | 55.9% (active)
CCCc1nnc(SCC(=O)N2C(C)CCCC2C)n1CC (stereo not drawn) | 1.57%
CCCCC(NC(=O)c1cccc(Br)c1)C(=O)O (stereo not drawn) | 4.77%
CC(=O)COc1ccc2c(-c3ccccc3)cc(=O)oc2c1 | -1.93%
CC(C)(C)n1nnnc1C(c1ccccc1F)N1CCN(C(=O)c2ccco2)CC1 (stereo not drawn) | 19.8%
O=C(CN1CCOCC1)N/N=C/c1ccc(-c2ccc(Br)cc2)o1 | 1.87%
COc1ccc(/C=C2/C(=O)OCc3cc(OC)c(OC)cc32)c(OC)c1 | 23.4%
C#CCNC(=O)[C@H](Cc1ccc(C(=O)c2ccccc2)cc1)NC(=O)OC(C)(C)C | 5.1%
CCCCC(CC)CNC(=O)CCCCn1c(=O)[nH]c2ccsc2c1=O (stereo not drawn) | -5.06%

SMILES | inhibition
CNS(=O)(=O)c1cnccc1N1CCN(c2cccc(C)c2)CC1 | 0.287%
COc1cccc(-c2nnc(NC(=O)c3ccc(S(=O)(=O)N(CC(C)C)CC(C)C)cc3)o2)c1 | 11.6%
O=C1CSC(=S)N1c1ccc(O)cc1 | 11.4%
O=C(NCC(O)c1ccc([N+](=O)[O-])cc1)C1CCCCC1 (stereo not drawn) | -0.943%
O=C(COC(=O)Cc1ccc(Br)cc1)Nc1c(F)c(F)c(F)c(F)c1F | 5.57%
c1ccc(-c2nnc3n2NC(c2ccc4c(c2)OCO4)S3)cc1 (stereo not drawn) | 57.2% (active)
COC(=O)CNS(=O)(=O)c1ccc(Cc2ccc(S(=O)(=O)NCC(=O)OC)cc2)cc1 | 31.2%
O=C(Nc1nnc(SCc2c(Cl)cccc2Cl)s1)c1cccc([N+](=O)[O-])c1 | -8.16%
c1ccc(-c2csc(N3CCc4ccccc4C3)n2)cc1 | 14.4%
O=C(NC(=S)Nc1ccccc1N1CCCCC1)c1ccc(F)cc1 | 32.5%
CCOC(=O)N1CCN(CC(=O)n2c(C)c(C)c3ccccc32)CC1 | 30.5%
CC1CN(C(=O)c2ccc([N+](=O)[O-])s2)CC(C)O1 (stereo not drawn) | 13.9%
O=C1Nc2ccccc2/C1=C/c1ccnc2ccccc12 | 51.2% (active)
CCOc1ccc(CCNC(=O)COC(=O)CCS(=O)(=O)c2ccc(C)cc2)cc1OCC | 8.24%
O=C(N[C@H]1C/C=C\C(c2cccc(F)c2)N(Cc2ccccc2)C(=O)C1)OCC1c2ccccc2-c2ccccc21 (stereo partly drawn) | 59.7% (active)
O=C(N/N=C\c1cccc(Br)c1)c1ccccc1-n1cccc1 | 53.7% (active)
COc1ccc2nc(NC(=O)[C@@H]3CCCN3C(=O)c3cccs3)sc2c1 | 25.9%
O=C(COc1ccc(F)cc1Br)NCC1COc2ccccc2O1 (stereo not drawn) | 25%
CC(=O)C1=C(C)NC(C)=C(C(C)=O)C1c1cn(-c2ccccc2)nc1-c1cccs1 | 29.1%
COc1cc(C2CC(=O)Oc3cc(OC)c(OC)c(OC)c32)cc(OC)c1OC (stereo not drawn) | 27.3%
C[C@H](NC(=O)C1CC(=O)N(c2ccc3c(c2)OCO3)C1)C(=O)NCc1ccco1 (stereo partly drawn) | 13.9%
CCN(CC)c1ccc(NC(=O)C2CCC(CNc3c(N4CCCC4)c(=O)c3=O)CC2)c(C)c1 (stereo not drawn) | 2.65%
COc1ccc(CNC(=O)c2cc(=O)c3c(C)cc(C)cc3o2)cc1 | 28.5%
Cc1ccccc1OCC(=O)Nc1ccc(N2CCN(C(=O)C(C)C)CC2)c(Cl)c1 | 52.8% (active)

— PubChem BioAssay AID463212 (Sanford-Burnham Center for Chemical Genomics, 2010)
